# Assay results as given in the supplement of paper PMC12282887.
# ± gives the standard deviation of the averaged measurements.
# Tests used:
# Experiment in all cases: promoter activity interaction Z-score (Lux/OD deviation from empty-vector control); higher = stronger promoter induction by the compound
# [1] = test system: E. coli BW25113 acrABp lux reporter
# In short: (§1)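 Reporter strains of E. coli BW25113 grew at 37°C in 40 µl LB Lennox in 384-well plates. Readings of OD600 and luminescence were taken every 30 min over 12 h, integrated over 0–8 h (wild type) or 1–9 h (deletion strains), and wells below 10% of the median growth value were excluded. Scores are Z-transformed residuals of growth-normalised luminescence from a fit against a control.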
# [2] = test system: E. coli BW25113 micFp lux reporter
# In short: as §1
# [3] = test system: E. coli BW25113 ompFp lux reporter
# In short: as §1
# [4] = test system: E. coli BW25113 robp lux reporter
# In short: as §1
# [5] = test system: E. coli BW25113 soxSp lux reporter
# In short: as §1
# [6] = test system: E. coli BW25113 tolCp lux reporter
# In short: as §1
# [7] = 0.11 µg/ml, genetic background: wild type
# [8] = 0.11 µg/ml, genetic background: ΔmarA
# [9] = 0.11 µg/ml, genetic background: Δrob
# [10] = 0.11 µg/ml, genetic background: ΔsoxS
# [11] = 0.21 µg/ml, genetic background: wild type
# [12] = 0.21 µg/ml, genetic background: ΔmarA
# [13] = 0.21 µg/ml, genetic background: Δrob
# [14] = 0.21 µg/ml, genetic background: ΔsoxS
# [15] = 0.43 µg/ml, genetic background: wild type
# [16] = 0.43 µg/ml, genetic background: ΔmarA
# [17] = 0.43 µg/ml, genetic background: Δrob
# [18] = 0.43 µg/ml, genetic background: ΔsoxS
# [19] = 0.86 µg/ml, genetic background: wild type
# [20] = 0.86 µg/ml, genetic background: ΔmarA
# [21] = 0.86 µg/ml, genetic background: Δrob
# [22] = 0.86 µg/ml, genetic background: ΔsoxS
compound,measurement,setting,value
Cc1ncc([N+](=O)[O-])n1CCO [Metronidazole],promoter activity interaction Z-score,[1]; [7],0.0148 ± 0.051
same,promoter activity interaction Z-score,[1]; [8],0.993 ± 0.18
same,promoter activity interaction Z-score,[1]; [9],0.102 ± 0.12
same,promoter activity interaction Z-score,[1]; [10],0.194 ± 0.31
same,promoter activity interaction Z-score,[1]; [11],-0.197 ± 0.0096
same,promoter activity interaction Z-score,[1]; [12],-0.0386 ± 0.09
same,promoter activity interaction Z-score,[1]; [13],0.0596 ± 0.14
same,promoter activity interaction Z-score,[1]; [14],0.187 ± 0.31
same,promoter activity interaction Z-score,[1]; [15],-0.222 ± 0.18
same,promoter activity interaction Z-score,[1]; [16],0.706 ± 0.8
same,promoter activity interaction Z-score,[1]; [17],-0.0336 ± 0.17
same,promoter activity interaction Z-score,[1]; [18],0.0816 ± 0.12
same,promoter activity interaction Z-score,[1]; [19],0.191 ± 0.025
same,promoter activity interaction Z-score,[1]; [20],0.645 ± 0.49
same,promoter activity interaction Z-score,[1]; [21],0.143 ± 0.34
same,promoter activity interaction Z-score,[1]; [22],-0.0136 ± 0.22
same,promoter activity interaction Z-score,[2]; [7],-0.0559 ± 0.11
same,promoter activity interaction Z-score,[2]; [8],-0.0152 ± 0.0074
same,promoter activity interaction Z-score,[2]; [9],0.0206 ± 0.0032
same,promoter activity interaction Z-score,[2]; [10],-0.264 ± 0.11
same,promoter activity interaction Z-score,[2]; [11],-0.327 ± 0.068
same,promoter activity interaction Z-score,[2]; [12],-0.09496 ± 0.00031
same,promoter activity interaction Z-score,[2]; [13],-0.0735 ± 0.081
same,promoter activity interaction Z-score,[2]; [14],-0.0751 ± 0.037
same,promoter activity interaction Z-score,[2]; [15],-0.152 ± 0.26
same,promoter activity interaction Z-score,[2]; [16],-0.0333 ± 0.092
same,promoter activity interaction Z-score,[2]; [17],-0.000559 ± 0.02
same,promoter activity interaction Z-score,[2]; [18],-0.18 ± 0.06
same,promoter activity interaction Z-score,[2]; [19],-0.0833 ± 0.079
same,promoter activity interaction Z-score,[2]; [20],0.00541 ± 0.1
same,promoter activity interaction Z-score,[2]; [21],-0.0861 ± 0.014
same,promoter activity interaction Z-score,[2]; [22],-0.189 ± 0.084
same,promoter activity interaction Z-score,[3]; [7],0.217 ± 0.3
same,promoter activity interaction Z-score,[3]; [8],0.187 ± 0.0061
same,promoter activity interaction Z-score,[3]; [9],-0.155 ± 0.074
same,promoter activity interaction Z-score,[3]; [10],-0.0733 ± 0.12
same,promoter activity interaction Z-score,[3]; [11],-0.138 ± 0.22
same,promoter activity interaction Z-score,[3]; [12],-0.0604 ± 0.18
same,promoter activity interaction Z-score,[3]; [13],0.261 ± 0.17
same,promoter activity interaction Z-score,[3]; [14],0.2636 ± 0.0018
same,promoter activity interaction Z-score,[3]; [15],-0.0385 ± 0.54
same,promoter activity interaction Z-score,[3]; [16],0.144 ± 0.29
same,promoter activity interaction Z-score,[3]; [17],0.609 ± 0.017
same,promoter activity interaction Z-score,[3]; [18],0.11 ± 0.042
same,promoter activity interaction Z-score,[3]; [19],0.547 ± 0.5
same,promoter activity interaction Z-score,[3]; [20],1.12 ± 0.3
same,promoter activity interaction Z-score,[3]; [21],0.862 ± 0.19
same,promoter activity interaction Z-score,[3]; [22],0.815 ± 0.34
same,promoter activity interaction Z-score,[4]; [7],0.061 ± 0.23
same,promoter activity interaction Z-score,[4]; [8],0.425 ± 0.28
same,promoter activity interaction Z-score,[4]; [9],0.355 ± 0.21
same,promoter activity interaction Z-score,[4]; [10],-0.235 ± 0.13
same,promoter activity interaction Z-score,[4]; [11],0.165 ± 0.35
same,promoter activity interaction Z-score,[4]; [12],-0.111 ± 0.75
same,promoter activity interaction Z-score,[4]; [13],0.8 ± 0.29
same,promoter activity interaction Z-score,[4]; [14],0.979 ± 1.1
same,promoter activity interaction Z-score,[4]; [15],0.177 ± 0.99
same,promoter activity interaction Z-score,[4]; [16],0.7 ± 0.077
same,promoter activity interaction Z-score,[4]; [17],0.452 ± 0.054
same,promoter activity interaction Z-score,[4]; [18],-0.0713 ± 0.41
same,promoter activity interaction Z-score,[4]; [19],0.378 ± 0.83
same,promoter activity interaction Z-score,[4]; [20],0.776 ± 0.22
same,promoter activity interaction Z-score,[4]; [21],0.36 ± 0.24
same,promoter activity interaction Z-score,[4]; [22],0.489 ± 0.32
same,promoter activity interaction Z-score,[5]; [7],0.0487 ± 0.14
same,promoter activity interaction Z-score,[5]; [8],0.0513 ± 0.066
same,promoter activity interaction Z-score,[5]; [9],-0.047 ± 0.051
same,promoter activity interaction Z-score,[5]; [10],-0.0356 ± 0.017
same,promoter activity interaction Z-score,[5]; [11],-0.0569 ± 0.11
same,promoter activity interaction Z-score,[5]; [12],-0.088 ± 0.048
same,promoter activity interaction Z-score,[5]; [13],0.106 ± 0.0032
same,promoter activity interaction Z-score,[5]; [14],0.0415 ± 0.21
same,promoter activity interaction Z-score,[5]; [15],0.0827 ± 0.065
same,promoter activity interaction Z-score,[5]; [16],-0.0818 ± 0.06
same,promoter activity interaction Z-score,[5]; [17],0.0852 ± 0.18
same,promoter activity interaction Z-score,[5]; [18],0.0431 ± 0.011
same,promoter activity interaction Z-score,[5]; [19],0.036 ± 0.026
same,promoter activity interaction Z-score,[5]; [20],-0.085 ± 0.049
same,promoter activity interaction Z-score,[5]; [21],-0.132 ± 0.058
same,promoter activity interaction Z-score,[5]; [22],0.0974 ± 0.06
same,promoter activity interaction Z-score,[6]; [7],-0.237 ± 0.51
same,promoter activity interaction Z-score,[6]; [8],0.544 ± 0.53
same,promoter activity interaction Z-score,[6]; [9],-0.201 ± 0.23
same,promoter activity interaction Z-score,[6]; [10],0.183 ± 0.079
same,promoter activity interaction Z-score,[6]; [11],-0.938 ± 0.4
same,promoter activity interaction Z-score,[6]; [12],-0.0891 ± 0.26
same,promoter activity interaction Z-score,[6]; [13],0.158 ± 0.57
same,promoter activity interaction Z-score,[6]; [14],-0.129 ± 0.43
same,promoter activity interaction Z-score,[6]; [15],-0.953 ± 0.17
same,promoter activity interaction Z-score,[6]; [16],0.401 ± 1.3
same,promoter activity interaction Z-score,[6]; [17],-0.12 ± 0.26
same,promoter activity interaction Z-score,[6]; [18],-0.386 ± 0.015
same,promoter activity interaction Z-score,[6]; [19],0.119 ± 0.47
same,promoter activity interaction Z-score,[6]; [20],0.316 ± 0.49
same,promoter activity interaction Z-score,[6]; [21],-0.271 ± 1.3
same,promoter activity interaction Z-score,[6]; [22],0.345 ± 0.71
